Source: the OligoGym collection

target: ABHD8; assay: pooled miR-30 sensor sort-seq; sequence = guide strand; conditions: shRNA
Further: reference of the scale not given here.

Point of comparison: TTTGCAGCTAGTGATGCGCTTC, sensor-assay potency score (higher = more potent) -0.147. Against it:
- TAGCGCTTGAAGATTGCTCGCA — higher, 0.247
- TTTAACAGCTGCTTCTCCTTGG — higher, 0.506
- TTTTCCACCAGCAACCGCCCAT — lower, -0.43
- TTGACCTCTACAAAGGTGTAGC — lower, -0.315
- TTAACAGCTGCTTCTCCTTGGC — lower, -0.231
- TTCGCTTCTTGGCATAGCGCTT — lower, -0.977
- TACAAAGGTGTAGCCATCGCTG — lower, -0.814
- TTGAAGATTGAGCAGAAGCTGG — lower, -0.887
- AAACTTATCGTGCATGCCGTGG — lower, -1.36

target: ACACB; assay: as above; conditions: shRNA

Point of comparison: TTGTAAGCTGGATCGATCCTTC, sensor-assay potency score (higher = more potent) -0.276. Against it:
- TTCAGTAGTGAATCCGCTGGGA — higher, 0.353
- TTTATCAGATCTTTCTTTCGGA — higher, 0.775
- TTGTCATAAACATCTTCTGGGA — lower, -0.671
- TTGGACTGTACGAATGTCCGTA — higher, 0.552
- TTGATCTTGACCTCAGCCTGTA — higher, 0.316
- TACATTTCTATGCACAGCGGGT — lower, -1.13
- TTACTCTTGGTGATCGGCTTGG — higher, 0.104
- TAAGAAAGCAACTCCATTCTTG — higher, 0.182
- TGTATCTGGACTCTCCTCCTTC — higher, -0.0476
- TATCACACACTTGTCGTAGTGG — higher, 0.451
- TTATCAGATCTTTCTTTCGGAA — lower, -0.751
- TAATTTCTTGAGGTTCTCGGGG — higher, -0.145
- TTCGGTAACTGTCAACCTCTTC — lower, -0.589
- TTCTTGTCTTCTTTGGAGGGGG — higher, -0.0633
- TTCTCAAACACACACGTCTTAT — lower, -1.28
- TACTTGTCTGAAAAGGATCGGG — higher, 0.16
- TTGGATGTGTAGACCTCTCTTC — higher, 0.36
- TTCATGTAGGTGGTGTAGCTGT — lower, -0.772
- TTTGCTTCTGATTTACTCTTGG — higher, 0.795
- TAGAGGTATTCCACTGTCCCTG — higher, -0.211
- TTTATCACACACTTGTCGTAGT — higher, 0.458
- TTTGTCTGCATACATTTCTATG — lower, -1.38

target: ACAD10; assay: as above; conditions: shRNA

Point of comparison: TTTCTCCTTGAGGTCTTCGATC, sensor-assay potency score (higher = more potent) -1.58. Against it:
- AAGCACAGCTTGTAGATCCTAG — higher, 0.0767
- TTTCAGAGCAAAGTCTCCCAAA — higher, -1.07
- TTGAGGTCTTCGATCAGTGGGG — higher, -0.0648
- TTTCATAATCCTGAACTCCCTC — higher, -0.41
- TTCGGTGCCATACCTCACCAGC — higher, -0.906
- TATGACATAGAAGCTGTCCTCC — higher, 1.02
